# From PubChem BioAssay (NCI)
# Where “and” joins values, the source holds several entries; their conditions need not be identical. Identical values can stand only once. This is part of a sample that, as a whole, favours compounds with a hit. Of some 83,000 tested, about 20% had one in any assay.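 Growth was measured after 48 h exposure to one concentration of compound in 96-well plates. Values under 10 count as active.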 Calls of active or inactive are those of the source.
# Columns and labels:
# Assay in all cases: NCI-60 one-dose screen, 48 h (100 = growth as untreated, 0 = no growth, -100 = all killed)
# [1] = test system: EKVX NSCLC; conditions: 10 µM unless noted
# [2] = test system: SN12C renal
# [3] = test system: UO-31 renal; conditions: 10 µM unless noted
# [4] = test system: TK-10 renal
# [5] = test system: ACHN renal; conditions: 10 µM unless noted
# [6] = test system: CAKI-1 renal
# [7] = test system: A498 renal
# [8] = test system: CCRF-CEM leukemia; conditions: 10 µM unless noted
# [9] = test system: MOLT-4 leukemia
structure (smiles),measurement,setting,value
OCc1cccc(F)c1,growth,[1],106% (inactive)
same,growth,[2]; 10 µM unless noted,83.6% (inactive)
same,growth,[3],75.1% (inactive)
same,growth,[4]; 10 µM unless noted,96.5% (inactive)
same,growth,[5],-0.315% (active)
same,growth,[6]; 10 µM unless noted,34.2% (inactive)
same,growth,[7]; 10 µM unless noted,111% (inactive)
same,growth,[8],103% (inactive)
same,growth,[9]; 10 µM unless noted,83.5% (inactive)
O=[N+]([O-])c1ccc(N/N=C/C2CCCCCC2)c([N+](=O)[O-])c1,growth,[1],84.9% (inactive)
same,growth,[2]; 10 µM unless noted,92% (inactive)
same,growth,[3],61.2% (inactive)
same,growth,[4]; 10 µM unless noted,118% (inactive)
same,growth,[6]; 10 µM unless noted,74.2% (inactive)
same,growth,[7]; 10 µM unless noted,62.7% (inactive)
same,growth,[8],51.6% (inactive)
same,growth,[9]; 10 µM unless noted,77.3% (inactive)
S=c1ccc2ccccc2[nH]1,growth,[2]; 10 µM unless noted,101% (inactive)
same,growth,[3],88.2% (inactive) and 80.9% (inactive)
same,growth,[4]; 10 µM unless noted,105% (inactive) and 108% (inactive)
same,growth,[5],101% (inactive) and 109% (inactive)
same,growth,[6]; 10 µM unless noted,96.5% (inactive)
same,growth,[7]; 10 µM unless noted,110% (inactive)
same,growth,[8],103% (inactive) and 101% (inactive)
same,growth,[9]; 10 µM unless noted,93.3% (inactive) and 100% (inactive)
O=C(Nc1ccccc1)OCC(CN1CCCCC1)OC(=O)Nc1ccccc1 (configuration not stated),growth,[1],82.5% (inactive)
same,growth,[2]; 10 µM unless noted,77.5% (inactive) and 94% (inactive)
same,growth,[3],53.5% (inactive) and 66.7% (inactive)
same,growth,[4]; 10 µM unless noted,93.2% (inactive) and 104% (inactive)
same,growth,[5],72.9% (inactive) and 92.8% (inactive)
same,growth,[6]; 10 µM unless noted,71.6% (inactive) and 86% (inactive)
same,growth,[7]; 10 µM unless noted,79.5% (inactive) and 68.7% (inactive)
same,growth,[8],82.3% (inactive)
same,growth,[9]; 10 µM unless noted,64.8% (inactive) and 87.9% (inactive)
CC1(C)CC(=O)NC1=O,growth,[1],103% (inactive)
same,growth,[2]; 10 µM unless noted,101% (inactive)
same,growth,[3],87.1% (inactive)
same,growth,[4]; 10 µM unless noted,91.8% (inactive)
same,growth,[5],98.2% (inactive)
same,growth,[6]; 10 µM unless noted,93.5% (inactive)
same,growth,[7]; 10 µM unless noted,81.5% (inactive)
same,growth,[8],95.6% (inactive)
same,growth,[9]; 10 µM unless noted,107% (inactive)
CC1OS(=O)OC1C (configuration not stated),growth,[1],100% (inactive)
same,growth,[2]; 10 µM unless noted,95.8% (inactive) and 95.4% (inactive)
same,growth,[4]; 10 µM unless noted,99.8% (inactive) and 107% (inactive)
same,growth,[5],91.9% (inactive) and 103% (inactive)
same,growth,[6]; 10 µM unless noted,96.7% (inactive) and 89.1% (inactive)
same,growth,[7]; 10 µM unless noted,101% (inactive) and 105% (inactive)
same,growth,[8],96.2% (inactive)
same,growth,[9]; 10 µM unless noted,81% (inactive) and 113% (inactive)
COC(=O)c1ccccc1Cl,growth,[2]; 10 µM unless noted,105% (inactive)
same,growth,[4]; 10 µM unless noted,97.1% (inactive)
same,growth,[5],106% (inactive)
same,growth,[6]; 10 µM unless noted,99.6% (inactive)
same,growth,[7]; 10 µM unless noted,88.8% (inactive)
same,growth,[9]; 10 µM unless noted,105% (inactive)
CS/C(=C\c1ccc(C(=O)c2ccc(C)cc2)n1C)S(C)=O (configuration not stated),growth,[1],63.8% [100 µM] (inactive)
same,growth,[2]; 10 µM,82% (inactive)
same,growth,[2]; 100 µM,80.9% (inactive)
same,growth,[4]; 10 µM,108% (inactive)
same,growth,[4]; 100 µM,87% (inactive)
same,growth,[6]; 10 µM,75.5% (inactive)
same,growth,[6]; 100 µM,63.2% (inactive)
same,growth,[7]; 10 µM,108% (inactive)
same,growth,[7]; 100 µM,109% (inactive)
same,growth,[8],72.5% [100 µM] (inactive)
same,growth,[9]; 10 µM,93.9% (inactive)
same,growth,[9]; 100 µM,66.8% (inactive)
CCN(CC)CCO/N=C1\CC(c2ccc(OC)c(OC)c2)Oc2ccccc21 (configuration not stated),growth,[1],96.3% (inactive)
same,growth,[2]; 10 µM unless noted,99.1% (inactive)
same,growth,[3],71.7% (inactive)
same,growth,[4]; 10 µM unless noted,86.9% (inactive)
same,growth,[5],101% (inactive)
same,growth,[6]; 10 µM unless noted,83.3% (inactive)
same,growth,[7]; 10 µM unless noted,112% (inactive)
same,growth,[8],93% (inactive)
same,growth,[9]; 10 µM unless noted,90.6% (inactive)
O=C(O)c1cc(=O)[nH]c(=O)[nH]1,growth,[1],93.6% (inactive) and 115% (inactive)
same,growth,[2]; 10 µM unless noted,98.7% (inactive) and 98.5% (inactive)
same,growth,[3],78.8% (inactive) and 42.2% (inactive)
same,growth,[4]; 10 µM unless noted,106% (inactive) and 135% (inactive)
same,growth,[6]; 10 µM unless noted,94.9% (inactive) and 119% (inactive)
same,growth,[7]; 10 µM unless noted,94.3% (inactive) and 71.1% (inactive)
same,growth,[8],105% (inactive) and 74.4% (inactive)
same,growth,[9]; 10 µM unless noted,98.5% (inactive) and 91.5% (inactive)
CCOC(=O)NC(N)=O,growth,[2]; 10 µM unless noted,103% (inactive) and 98.1% (inactive)
same,growth,[3],86.6% (inactive) and 95.3% (inactive)
same,growth,[4]; 10 µM unless noted,88.4% (inactive)
same,growth,[5],100% (inactive) and 103% (inactive)
same,growth,[6]; 10 µM unless noted,99.1% (inactive) and 101% (inactive)
same,growth,[7]; 10 µM unless noted,101% (inactive) and 104% (inactive)
same,growth,[8],99.2% (inactive) and 99.3% (inactive)
same,growth,[9]; 10 µM unless noted,97.2% (inactive) and 106% (inactive)
Cc1cc2nc3ccc(=[N+](C)C)cc-3sc2cc1N,growth,[1],38.7% (inactive) and 24.3% (inactive)
same,growth,[2]; 10 µM unless noted,-65.9% (active) and -66.4% (active)
same,growth,[3],8.95% (active) and 36.6% (inactive)
same,growth,[5],-73.1% (active) and 9.45% (active)
same,growth,[6]; 10 µM unless noted,12% (inactive) and 27.6% (inactive)
same,growth,[7]; 10 µM unless noted,74.9% (inactive) and 65.4% (inactive)
same,growth,[8],-7.13% (active) and -12.1% (active)
same,growth,[9]; 10 µM unless noted,-10.7% (active) and -19.8% (active)
